A selection: hits, their analogues and other compounds. The true share with any hit is near 12%.
JMJD2A Tudor inh: blocks the human JMJD2A Tudor domain | O75164 | Potency, µM (top dose mostly 114 µM), hits mostly inhibitors | AlphaScreen JMJD2A-Tudor / H3K4me3 peptide binding | hit rate 4.4% among 390,000 | AID 504339; further: nearly all actives have a fitted effect of over 50% in size
G9a block: blocks human histone lysine methyltransferase G9a; Q96KQ7; G9a H3K9 monomethylation, AlphaScreen, 2 h; Potency, µM (doses to about 102 µM), actives largely listed as inhibitors; hit rate 8.8% among 350,000; further: nearly all actives have a fitted effect of over 75% in size
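G9a (20 nM) was preincubated 15 min with compound, then reacted 2 h at room temperature with 500 nM biotin-H3K9 peptide and 20 µM SAM. Monomethyl-H3K9 detected by AlphaScreen using anti-H3K9me1 antibody.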
HP1b binding inh: inhibitors of HP1-beta chromodomain binding to methylated histone tails; hit rate 0.56% among 390,000; Potency, µM (doses to about 114 µM), hits mostly inhibitors; AlphaScreen HP1-beta / biotin-H3K9me3 peptide binding; P83916; further: nearly all actives have a fitted effect of over 70% in size
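HP1-beta protein (50 nM final) preincubated 30 min at room temperature with biotinylated H3(1-18)K9me3 peptide (50 nM) in PBS pH 7.4, 0.01% Tween-20, then compound added for 30 min. AlphaScreen streptavidin donor/nickel chelate acceptor beads (10 ug/mL final), 30 min dark, luminescence read.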
L3MBTL1 block: inhibitors of human L3MBTL1; Q9Y468; AlphaScreen L3MBTL1–H3K9me1 peptide binding; Potency, µM (series often up to 57.1 µM), most hits filed as inhibitors; hit rate 0.66% among 230,000; AID 485360; further: nearly all actives have a fitted effect of over 60% in size
Target sequence (Q9Y468 whole entry, looked up): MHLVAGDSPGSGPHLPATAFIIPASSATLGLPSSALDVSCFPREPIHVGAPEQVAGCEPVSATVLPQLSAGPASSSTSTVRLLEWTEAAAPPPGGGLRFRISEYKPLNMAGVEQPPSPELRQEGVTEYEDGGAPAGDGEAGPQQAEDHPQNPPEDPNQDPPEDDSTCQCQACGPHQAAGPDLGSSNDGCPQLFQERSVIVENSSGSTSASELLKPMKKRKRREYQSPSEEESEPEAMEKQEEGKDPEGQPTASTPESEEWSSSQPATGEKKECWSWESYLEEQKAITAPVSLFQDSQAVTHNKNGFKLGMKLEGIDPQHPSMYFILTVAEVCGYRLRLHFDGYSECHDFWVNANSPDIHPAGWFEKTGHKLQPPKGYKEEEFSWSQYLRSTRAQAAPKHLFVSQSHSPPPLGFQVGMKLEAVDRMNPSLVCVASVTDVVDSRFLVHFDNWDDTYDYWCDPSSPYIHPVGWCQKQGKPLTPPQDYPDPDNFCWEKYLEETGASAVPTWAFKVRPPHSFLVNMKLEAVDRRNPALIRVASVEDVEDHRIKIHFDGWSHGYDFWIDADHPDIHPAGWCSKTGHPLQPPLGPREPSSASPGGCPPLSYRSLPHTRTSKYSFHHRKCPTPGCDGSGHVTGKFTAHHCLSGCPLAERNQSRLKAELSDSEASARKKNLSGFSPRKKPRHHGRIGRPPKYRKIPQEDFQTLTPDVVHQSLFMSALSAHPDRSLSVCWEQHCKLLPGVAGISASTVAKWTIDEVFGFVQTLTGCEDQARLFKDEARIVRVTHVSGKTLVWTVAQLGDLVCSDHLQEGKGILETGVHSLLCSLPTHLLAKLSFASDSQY
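First, the protein-peptide complex forms for 30 min at room temperature (L3MBTL1 50 nM, biotinylated H3K9me1 peptide 75 nM). Next, compounds are pin-transferred and incubated 30 min. Finally, AlphaScreen beads are added and read after 30 min.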
BAZ2B block: BAZ2B (human) inhibition; Q9UIF8; AlphaScreen BAZ2B-H3K14Ac peptide displacement; Potency, µM (highest dose often 114 µM), most hits filed as inhibitors; hit rate 4.4% among 360,000; AID 504333; further: nearly all actives have a fitted effect of over 60% in size
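In this displacement format the biotinylated H3(5-23) peptide acetylated at Lys14 serves as ligand at 50 nM, with BAZ2B at 50 nM in PBS pH 7.4 containing 0.01% Tween-20. Donor and acceptor beads are 10 ug/mL final.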
Sfp PPTase inh: blocks B. subtilis Sfp PPTase activity; Potency, µM, most hits filed as inhibitors; hit rate 3.5% among 310,000; AID 1490; Biochemical Sfp PPTase activity, qHTS;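 further: the enzyme is Sfp with the accession as filed and its product quenches rhodamine fluorescence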
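Sfp 15 nM + cpd, 15 min RT; start w/ rhodamine-CoA 5 uM, BHQ-2-YbbR 12.5 uM (final); 50 mM Hepes pH 7.6, 10 mM MgCl2, 0.01% NP-40, 0.01% BSA; read 525/598 nm at 0 and 30 min.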
Hits are given with their value; . = inactive; ? = inconclusive; / = no result shown; ! = not active in a repeat; [ ] = dose if it differs, or a comment. The call rests on the fitted dose curve; in most records, active means well fitted curve in the direction sought with a large enough effect; inconclusive means small, poorly fitted or top-dose-only effect, or another doubt; inactive means no such curve, though single readings can be large; an effect the other way counts as inactive or inconclusive.

SMILES | JMJD2A Tudor inh | G9a block | HP1b binding inh | L3MBTL1 block | BAZ2B block | Sfp PPTase inh
C=CCOc1ccc(-c2nc3c(c(=O)[nH]c(=O)n3CCCC)n2C)cc1OC | 32µM | . | . | . | . | .
COC(C(=O)NNC(=O)CCc1ccccc1)c1ccccc1 (stereo not given) | . | . | . | . | . | .
CCSc1nnc(NC(=O)C(C(F)(F)F)C(F)(F)F)s1 | . | .[12.7 µM] | . | . | . | .
CCCCNC(=O)C1CCN(c2nc3ccc(C)cc3[nH]2)CC1 | . | . | . | / | . | /
CCCCN(C(=O)CSCC(=O)Nc1cccc(C)c1)c1c(N)n(CCCC)c(=O)[nH]c1=O | . | 20µM | . | . | . | /
O=C(CNCc1ccccc1)NCCCN1CCCC1=O | 2µM | 22µM | ? | / | . | .
O=C(CNC(=O)C1CCCCC1)OCc1ccccc1 | . | / | . | / | / | /
CCCC(C)c1nnc(NC(=O)CCS(=O)(=O)Cc2ccccc2)s1 (stereo not given) | . | 25.1µM | . | / | . | 50.1µM
Cc1cccc(C(=O)OC(C)CN2C(C)CCCC2C)c1 (stereo not given) | . | ? | . | / | . | .
CCOC(=O)c1nc[nH]c1C | . | ? | . | / | . | .
COCCn1nnnc1C(c1cc2cc(C)ccc2[nH]c1=O)N1CCCCCC1 (stereo not given) | . | 4.5µM | . | . | . | 50µM
CC1CN(C(=S)NC(=O)c2cccc([N+](=O)[O-])c2)CC(C)O1 (stereo not given) | ? | 14.1µM | . | . | . | .
CCOc1cccc(/C=N/NC(=S)Nc2ccccc2[N+](=O)[O-])c1O | ? | . | . | ? | 11.2µM | .
C/C(=N\Nc1ccc([N+](=O)[O-])cc1)c1ccc(N2CCOCC2)cc1 | . | / | . | . | . | .
Oc1ccc2c(c1)OCC1(O)Cc3cc(O)c(O)cc3C21 (stereo not given) | 20µM | .[2.33 µM] | ? | / | / | .
O=C(c1cccc(S(=O)(=O)N2CCCCC2)c1)N1CCN(c2ccccc2)CC1 | . | . | . | / | . | .
Cc1cc(C)c(OCCNCc2ccccc2)c(C)c1 | 1.12µM | 7.08µM | . | . | 50.1µM | .
Cc1ccccc1C1=Nn2c(nnc2-c2ccco2)SC1 | . | 28.2µM | . | . | . | ?
CCCC(C(=O)Nc1ccc2c(C)cc(=O)oc2c1)c1ccccc1 (stereo not given) | . | 22.4µM | . | / | 56.2µM | .
CCOC(=O)c1c(C)n(C)c2ccc(O)c(CN3CCN(C)CC3)c12 | . | ? | . | . | / | .
Nc1nc(-c2ccc3c(c2)CCC(=O)N3)cs1 | . | 45µM | . | . | . | 40µM
CCCSc1cc(NCCOC(=O)CCC)c([N+](=O)[O-])c2nonc12 | . | ? | . | . | . | .
COC(=O)c1c(NC(=S)NNC(=O)c2ccc(Cl)s2)sc(C(=O)N(C)C)c1C | . | 28.2µM | . | / | . | .
Cc1ccc(NC(=O)CCCCCNS(=O)(=O)c2ccc(C)cc2)cc1 | . | . | . | . | . | .
CC(=O)c1ccc(NC(=S)Nc2cccc3cnccc23)cc1 | . | ? | . | / | ? | 2.51µM
SMILES | JMJD2A Tudor inh | G9a block | HP1b binding inh | L3MBTL1 block | BAZ2B block | Sfp PPTase inh
Cc1ccc(-n2ncc3c(=O)n(Cc4ccccc4C)cnc32)cc1C | . | . | . | / | . | /
C=CCNCCCOc1ccc(C(C)(C)c2ccccc2)cc1 | 1.6µM | 10µM | ? | . | 40µM | .
CC(C)(C)c1ccc(C(=O)NNc2ncnc3c2cnn3-c2ccccc2)cc1 | . | . | . | / | . | /
CCN(CC)S(=O)(=O)c1ccc(C(O)=C(C#N)c2nc3ccccc3n2C)cc1 | . | / | . | / | / | /
C/C(CC1CC2=C(CC1(C)C)C(C)(C)CCC2)=N\NC(N)=S (stereo not given) | . | 31.6µM | ? | / | . | ?
CCOC(=O)COn1c(=O)c(-c2cc3ccccc3o2)[n+]([O-])c2ccccc21 | . | .[0.501 µM] | . | . | . | 79µM
COc1cc(C(N)=O)ccc1OCc1ccccc1 | . | . | . | / | . | .
CCOC(=O)CC(=O)CSc1nc2c(cc1C#N)CCCCCC2 | . | . | . | . | . | .
c1coc(-c2ccnc(-c3ccncc3)n2)c1 | . | . | . | . | . | .
COc1ccc(S(=O)(=O)N2CCC(C(=O)N[C@H](C(=O)NCc3ccco3)C(C)C)CC2)cc1 | . | / | . | / | . | .
O=C(COc1ccc(Br)cc1)Nc1ccccc1N1CCCC1 | . | 45µM | . | . | . | .
CCSC(C)CC1CC(=O)CC(=O)C1 (stereo not given) | . | 56µM | . | . | . | .
OCn1ncn(-c2ccccc2)c1=S | 35.5µM | ? | . | / | . | .
CCN=C1NN=C(c2cc(C)n(Cc3ccco3)c2C)CS1 | ? | . | . | . | . | .
Cc1ccc2[nH]c(=O)c(CN(Cc3cccs3)C(=S)NCc3ccco3)cc2c1 | . | . | . | . | . | 50µM
Cc1cc2c(s1)c1cnn(Cc3cc(OC(F)(F)F)ccc3F)c(=O)c1n2C | . | / | / | / | / | /
O=[N+]([O-])/C(C(=C(Cl)Cl)N1CCOCC1)=C1\NCCO1 | . | / | . | . | ? | .
CCc1ccc(-c2nc3cc(NC(=O)c4cc5ccccc5cc4OC)ccc3o2)cc1 | . | . | . | / | . | /
O=[N+]([O-])c1ccccc1/C=N\N1CCN(Cc2ccccc2Cl)CC1 | 35µM | / | ? | . | 28µM | .
COc1cc(C/C=C\c2ccccc2)c(OC)cc1O | / | / | / | / | / | 45µM
COCCNCCCOc1ccc(C(C)(C)c2ccccc2)cc1 | 0.79µM | 10µM | ? | . | 35µM | 16µM
O=C(CSc1nnc(Cc2ccccc2)o1)Nc1ccc(N2CCOCC2)cc1 | . | / | . | . | / | /
COc1ccc(N2C(=O)CC(NNc3ncc(Cl)cc3Cl)C2=O)cc1 (stereo not given) | ? | ? | . | ? | ? | 50.1µM
Fc1cc(F)c(C2SCCN2C(=S)Nc2cccc(C(F)(F)F)c2)c(F)c1 (stereo not given) | . | ? | . | . | . | .
CC(=O)N1CCc2c(sc3c2c(=O)n(CCc2ccccc2)c(=O)n3Cc2ccc(F)cc2)C1 | . | . | . | / | . | /
CCOc1ccc(NC(=O)c2nn(C)c(C(=O)Nc3ccc(OCC)cc3)c2[N+](=O)[O-])cc1 | . | .[0.501 µM] | . | .[2.29 µM] | . | .
Cc1nc2ccc(NC(=O)c3cc([N+](=O)[O-])cc([N+](=O)[O-])c3Cl)cc2s1 | 56µM | 6.3µM | ? | . | ? | ?
Cn1c(=O)c2sccc2n2c(CCCC(=O)NCc3ccccc3)nnc12 | . | . | . | / | . | /
CC(C)[C@H](NC(=O)C1CCN(S(=O)(=O)c2ccc(F)cc2)CC1)C(=O)NCc1ccco1 | 35µM | / | . | / | . | .
Cc1ccc(CN2CCN(C3CCN(C(=O)OC(C)(C)C)CC3)C(=O)C2=O)cc1 | . | . | . | / | . | /
